Laboratory results: PubChem BioAssay (NCI)
Where “and” joins values, the source holds several entries; their conditions need not be identical. Identical values can stand only once. Compounds without any hit were thinned out: in the full panel of roughly 83,000, 20% have a hit.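 48-hour exposure, single concentration, 96-well plates; percent growth endpoint where 0 means no net growth. Active: below 10.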 Some structures have more than one record in an assay (separate samples or runs), and their calls can disagree. Calls of active or inactive are those of the source.

Tests used:
Assay in all cases: NCI-60 one-dose screen, 48 h (100 = growth as untreated, 0 = no growth, -100 = all killed)
Details in all cases: 10 µM
[1] = test system: HOP-92 NSCLC
[2] = test system: K-562 leukemia
[3] = test system: MALME-3M melanoma
[4] = test system: RXF 393 renal
[5] = test system: SK-MEL-28 melanoma
[6] = test system: SK-MEL-2 melanoma
[7] = test system: SN12C renal
[8] = test system: TK-10 renal
[9] = test system: A498 renal
[10] = test system: RPMI-8226 leukemia
[11] = test system: OVCAR-3 ovarian
[12] = test system: BT-549 breast
[13] = test system: MDA-MB-435 melanoma
[14] = test system: HCC-2998 colon
[15] = test system: UACC-257 melanoma
[16] = test system: CAKI-1 renal

Measured: growth

C/C=C\C(=O)O[C@@H]1CC2O[C@@H]3C=C(C)C(=O)C[C@]3(C)[C@]1(C)[C@]21CO1
active: [1] -17.5% | [2] -6.67% | [3] -22.9% | [4] -31.6% | [5] -20.9% | [6] -43.2% | [7] -6.14% | [8] -19.4% | [9] -30.2% | [10] -31.2% | [11] -3.17% | [12] -22.8% | [13] -34.3% | [14] -23.5%

C=C1[C@@H](C)C2[C@H](Cc3ccccc3)NC(=O)[C@]23[C@H](OC(C)=O)/C=C/[C@@](C)(O)C(=O)[C@@H](C)C/C=C/[C@H]3[C@@H]1O (stereo not given in full)
active: [1] -37.8% | [4] -1.19% | [9] -18.8%
inactive: [2] 76.1% | [3] 81.2% | [5] 87.1% | [6] 81.5% | [7] 79% | [8] 26.4% | [10] 19.8% | [11] 81.2% | [12] 12.4% | [13] 64.1% | [14] 78.5%

N#Cc1nc(-c2ccccc2)oc1N1CCC(S(=O)(=O)F)CC1
inactive: [1] 94.2% | [2] 103% | [3] 98.9% | [4] 92.3% | [15] 107% | [5] 104% | [6] 120% | [7] 100% | [8] 113% | [16] 100% | [9] 108% | [10] 101% | [12] 108% | [13] 98.8% | [14] 104%

CC1=C2C(=O)[C@](C)(CO)C=C2C(=O)[C@](C)(O)C12CC2
active: [1] -6.97% | [3] -24.5% | [4] -82.9% | [6] -35.6% | [8] -6.25% | [9] -35.9% | [11] 4.36% | [12] 8.15% | [14] -2.5%
inactive: [2] 16.5% | [15] 25.3% | [5] 17.9% | [7] 40.2% | [16] 45.8%

NC1CCc2cc(O)c(O)cc2C1 (stereo not given)
active: [2] 1.68%
inactive: [4] 81.9% | [15] 103% | [5] 87.1% | [6] 97.7% | [7] 90.5% | [8] 94.6% | [16] 94.1% | [9] 71.9% | [10] 17.2% | [11] 101% | [12] 86.3% | [13] 81.4% | [14] 46.2%

COc1cc(C)c(-c2ccc(OC)c(=O)cc2C)c(OC)c1OC
0.162% (active) and 113% (inactive): [6]
6.36% (active) and 85.8% (inactive): [2]
-10.8% (active) and 115% (inactive): [4]
-4.07% (active) and 99.6% (inactive): [13]
inactive: [1] 39.6% and 85.5% | [3] 46.7% and 95.3% | [15] 56.2% and 97.6% | [5] 47.9% and 103% | [7] 37.1% and 98.3% | [8] 94.5% and 94.2% | [16] 39.6% and 86.1% | [10] 15% and 94.4% | [12] 15.7% and 120% | [14] 10.6% and 114%
-18% (active) and 86.9% (inactive): [9]

CC1=C[C@H]2O[C@@H]3C[C@@H](O)[C@](C)([C@@]2(C)CC1)[C@@]31CO1
inactive: [1] 41.3% | [2] 18.5% | [3] 21% | [4] 15.3% | [5] 27.1% | [6] 22.6% | [7] 25.4% | [8] 52.8% | [9] 39.2% | [10] 29.3% | [11] 38.9% | [12] 21.1% | [13] 21.1% | [14] 18.2%

O=C(CCCc1ccc(N(CCCl)CCCl)cc1)OCc1ccccc1
inactive: [1] 103% | [2] 93.8% | [3] 92% | [4] 109% | [15] 94.1% | [5] 101% | [6] 111% | [7] 79.1% | [8] 107% | [16] 73.7% | [9] 98.5% | [10] 96.3% | [12] 95.5% | [13] 94.4% | [14] 101%
